Assay [1] can be described thus: inhibitors of TNFa-induced NFkB p65 translocation, primary screen, imaging, HUVEC, MLSMR starter and 10KST1 sets (AID 438;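 active means inhibition above 20% together with a positive visual image hit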;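 further: compound added about 3h40 before a 20 min TNFalpha stimulation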;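 on inhibition: signal is the nuclear over cytoplasmic p65 intensity ratio per well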). Particulars: HUVEC TNFa-induced p65 nuclear translocation; cell count: measured here: nuclei count (cytotoxicity indicator), at 2.08 µM; inhibition: at 2 µM, stronger effect = higher value, 0% TNFa-plus-vehicle, 100% no-TNFa wells.
Assay [2] is described as follows: inhibitors of mutant huntingtin aggregation, primary screen, imaging, exon1htt(103Q)mCFP cells, high-content imaging (AID 483;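 active means visual image review flags a hit and inhibition of aggregation exceeds 20%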;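 further: compound exposure lasted 3 days before fixation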;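 on nuclei count: percent of the per-plate median nuclei count of sample wells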). The following applies: exon1htt(103Q)mCFP cell line, aggregate imaging, at 2 µM; inhibition of aggregation: stronger effect = higher value; nuclei count: measured here: cell count, toxicity.
Assay [3] in a line: inhibitors of E-selectin induction by TNFa, primary screen, imaging, HUVEC, immunofluorescence, MLSMR starter and 10KST1 sets (AID 487;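 active means visually confirmed hit in the image check and inhibition above 20%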;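 on inhibition: signal is fraction of cell area covered by stained E-selectin grains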;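 on nuclei count: 100% = median nuclei count of all wells on the same plate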). Particulars: HUVEC TNFalpha-induced E-selectin immunofluorescence imaging, at 2 µM; inhibition: stronger effect = higher value; nuclei count: measured here: cell number, toxicity.
Assay [4] deals with Voltage-gated potassium channel subunit beta-2 (Rattus norvegicus) (UniProt P62483). Kind of assay: KvBeta enzyme negative modulators, primary screen, biochemical, NADPH fluorescence (AID 622).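 Further: slope of raw intensity against log time taken from 70 to 1610 s.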 Particulars: recombinant KvBeta, 4-cyanobenzaldehyde reduction, at 10 µM, stronger effect = higher value.
For assay [5] the target is unchanged. Kind of assay: KvBeta positive modulators, primary screen, biochemical, NADPH fluorescence (AID 623;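 active means NADPH fluorescence slope more negative than the mean of all samples by about 3 SD, 99.7% confidence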;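 further: fluorescence intensity change per second fitted from 20 to 320 s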). Particulars: Recombinant KvBeta, NADPH fluorescence decrease slope, 10 min; at 10 µM; stronger effect = lower value.
The target of assay [6] is Alpha-2C adrenergic receptor (Homo sapiens) (UniProt P18825). The assay is described as follows: modulators of alpha2C/GIRK thallium flux, primary screen, cell-based, HEK293 alpha2C/GIRK1/2 (AID 624;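 active means fluorescence slope after compound addition differing from the mean of all screened samples at 99.7% confidence, in either direction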;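 further: slope of fluorescence ratio to pre-addition baseline per second over 15 to 24 s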). The following applies: thallium flux BTC fluorescence, at 10 µM, actives lie on both sides.
The nature of assay [7]: inhibitors of Sendai virus-induced IRF3 signaling, primary screen, TLR/RLR signaling modifier project, cell-based, Sendai virus stimulus, luciferase, 10K MLSCN set (AID 602276;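 active means inhibition at or above 50% at 10 µM; inactive means inhibition below 50%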;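 further: firefly luciferase from ISG56 promoter only with Renilla not read in this screen; 0% = Sendai virus plus DMSO and 100% = medium plus DMSO without virus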). Particulars: HEK293 RL24 IRF3 luciferase reporter, at 10 µM, stronger effect = higher value. (In general: In a reporter assay the amount or activity of a reporter protein is the signal.)
Assay [8] can be described thus: inhibitors of poly I:C-induced TLR3 signaling, primary screen, cell-based, poly I:C stimulus, luciferase, 10K MLSCN set (AID 602277;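 active means inhibition of the reporter signal at or above 50%; inactive means inhibition below 50%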). The following applies: HEK293-TLR3 RL24 IRF3 luciferase reporter, at 10 µM, stronger effect = higher value.

SMILES strings stand for the structures. Activity calls are given as the source filed them.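 How the source made its calls, unless noted: active means fluorescence slope higher than the sample average by over 3 SD (cut at about -0.22 in these data, passing the limit was not always enough); inactive means the rest.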

Sequence of Alpha-2C adrenergic receptor (Homo sapiens) (P18825 whole entry, looked up): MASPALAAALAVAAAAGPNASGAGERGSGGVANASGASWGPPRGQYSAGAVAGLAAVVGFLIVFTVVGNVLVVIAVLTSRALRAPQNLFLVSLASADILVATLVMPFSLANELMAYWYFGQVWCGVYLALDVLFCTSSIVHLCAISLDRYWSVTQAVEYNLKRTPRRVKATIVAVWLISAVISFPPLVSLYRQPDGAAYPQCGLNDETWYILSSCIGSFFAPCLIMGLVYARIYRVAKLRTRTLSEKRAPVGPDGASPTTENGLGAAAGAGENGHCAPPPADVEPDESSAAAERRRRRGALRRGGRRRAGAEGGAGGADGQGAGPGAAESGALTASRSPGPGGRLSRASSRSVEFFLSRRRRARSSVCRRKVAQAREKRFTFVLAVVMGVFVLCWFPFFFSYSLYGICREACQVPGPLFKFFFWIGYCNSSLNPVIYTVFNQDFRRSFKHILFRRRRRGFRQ
Sequence of Voltage-gated potassium channel subunit beta-2 (Rattus norvegicus) (P62483 whole entry, looked up): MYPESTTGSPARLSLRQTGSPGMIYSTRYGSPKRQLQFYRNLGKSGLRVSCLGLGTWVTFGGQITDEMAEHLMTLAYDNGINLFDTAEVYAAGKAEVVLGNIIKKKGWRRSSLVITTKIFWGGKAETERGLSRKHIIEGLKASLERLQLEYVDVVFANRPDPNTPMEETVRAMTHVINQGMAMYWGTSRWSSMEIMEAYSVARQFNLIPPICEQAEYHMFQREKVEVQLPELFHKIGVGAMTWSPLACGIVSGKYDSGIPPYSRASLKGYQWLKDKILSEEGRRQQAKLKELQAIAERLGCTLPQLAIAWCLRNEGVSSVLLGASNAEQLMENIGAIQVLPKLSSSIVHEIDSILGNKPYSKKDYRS

In general, inhibition refers to the drop in the measured response relative to a control, in per cent. On to `CCn1c(=O)c2cc(S(=O)(=O)NCc3ccccc3)ccc2n(CC)c1=O`, for which the cell count in assay [1] was found to be 404. Further, the inhibition in assay [1] was -2.3% (inactive); in assay [3], 0.2% (inactive); in assay [7] it was 11.6% (inactive); in assay [8] it was 3.23% (inactive). The inhibition of aggregation in assay [2] was -3.8% (inactive). The nuclei count in assay [2] worked out at 104%; in assay [3], 126%. The fluorescence slope in assay [4] was -0.573 (inactive). The NADPH fluorescence slope in assay [5] was 1.7e-05 (inactive). In assay [6], the slope was 0.00625 (inactive).

Regarding `CCN(C(=O)COC(=O)c1cc(C)n(-c2ccc(F)cc2)c1C)C1CCS(=O)(=O)C1` (centres undefined), in assay [1], the cell count came to 496. For the same compound, the inhibition is -3.4% (inactive) in assay [1], -35.5% (inactive) in assay [3], 13.2% (inactive) in assay [7] and 13% (inactive) in assay [8]. Also, the inhibition of aggregation in assay [2] was -3.9% (inactive). Also, the nuclei count in assay [2] turned out to be 114%; in assay [3] it was 115%. In addition, the fluorescence slope in assay [4] was -0.537 (inactive). In addition, the NADPH fluorescence slope in assay [5] was 3.5e-06 (inactive). Further, in assay [6], the slope is 0.00451 (inactive).

As for `CC(=O)c1sc(NC(=O)C2COc3ccccc3O2)nc1C` (centres undefined), in assay [1], the cell count stood at 604. The inhibition was -0.3% (inactive) in assay [1], 19.7% (inactive) in assay [3], 15.8% (inactive) in assay [7] and -48.7% (inactive) in assay [8]. Besides, in assay [2], the inhibition of aggregation is 24.9% (inactive). Also, the nuclei count in assay [2] was 87.8%; in assay [3], 104%. In addition, in assay [4], the fluorescence slope is -0.586 (inactive). Besides, the NADPH fluorescence slope in assay [5] was -2.4e-05 (inactive). The slope in assay [6] was 0.00774 (inactive).

For `CC(C)c1ccc(-c2nc(N3CCOCC3)[nH]c(=O)c2C#N)cc1`, the cell count in assay [1] was 321. In addition, the inhibition was -8.9% (inactive) in assay [1], -32.8% (inactive) in assay [3], 13.1% (inactive) in assay [7] and 13.1% (inactive) in assay [8]. Also, the inhibition of aggregation in assay [2] is -12% (inactive). The nuclei count in assay [2] was 95.4%; in assay [3] it was 114%. Moreover, in assay [4], the fluorescence slope is -0.405 (inactive). Also, the NADPH fluorescence slope in assay [5] was -2e-05 (inactive). The slope in assay [6] is 0.00599 (inactive).

With `CCOc1cc(C(=O)N(C)Cc2cc3ccccc3[nH]c2=O)cc(OCC)c1OCC`, the cell count in assay [1] was 376. For the same compound, the inhibition in assay [1] was 0.6% (inactive); in assay [3], -205% (inactive); in assay [7] it was 11.9% (inactive); in assay [8], 18.9% (inactive). Further, the inhibition of aggregation in assay [2] is 22.5% (inactive). The nuclei count was 87.4% in assay [2] and 196% in assay [3]. Besides, in assay [4], the fluorescence slope was -0.325 (inactive). Also, the NADPH fluorescence slope in assay [5] is -5e-05 (inactive). Besides, the slope in assay [6] was 0.00465 (inactive).

`CCSc1ccccc1C(=O)Nc1cccc(OC)c1`: the cell count in assay [1] was found to be 421. Also, the inhibition in assay [1] is 0.8% (inactive); in assay [3], -1.4% (inactive); in assay [7], -8.73% (inactive); in assay [8], -15.7% (inactive). Besides, in assay [2], the inhibition of aggregation is -0.9% (inactive). In addition, the results for the nuclei count in assay [2] and in assay [3] were 112% and 75%, respectively. Further, the fluorescence slope in assay [4] is -0.539 (inactive). Also, the NADPH fluorescence slope in assay [5] is -8.4e-05 (inactive). Further, the slope in assay [6] was 0.00513 (inactive).

As to `CC1CCN(C(=O)Cn2cc3c(n2)CCCC3)CC1`, in assay [1], the cell count worked out at 931. The inhibition was -1.8% (inactive) in assay [1], -6.8% (inactive) in assay [3], -32.6% (inactive) in assay [7] and -60.8% (inactive) in assay [8]. In addition, the inhibition of aggregation in assay [2] was -26% (inactive). Also, the nuclei count in assay [2] was 114%; in assay [3], 89.8%. Moreover, the fluorescence slope in assay [4] is -0.612 (inactive). In addition, the NADPH fluorescence slope in assay [5] was -7.4e-06 (inactive). For the same compound, the slope in assay [6] was 0.00712 (inactive).

For `CC(C)(C)C(=O)NC1CCN(C(=O)N2CCCC2)CC1`, the cell count in assay [1] is 685. Moreover, the inhibition in assay [1] was -6.3% (inactive); in assay [3] it was -36.6% (inactive); in assay [7], 12.1% (inactive); in assay [8], 20.9% (inactive). Moreover, the inhibition of aggregation in assay [2] was -5.3% (inactive). For the same compound, the nuclei count in assay [2] is 107%; in assay [3] it was 118%. Also, the fluorescence slope in assay [4] is -0.311 (inactive). Also, the NADPH fluorescence slope in assay [5] was -3.2e-05 (inactive). The slope in assay [6] is 0.00525 (inactive).

As for `COc1ccc(-c2cc(C(F)(F)F)n3ncc(C(=O)NCC4CCCO4)c3n2)cc1` (centres undefined), in assay [1], the cell count worked out at 669. Moreover, the inhibition in assay [1] was 6.7% (inactive); in assay [3], 57.7% (inactive); in assay [7], 13.6% (inactive); in assay [8], 25.3% (inactive). The inhibition of aggregation in assay [2] is -1% (inactive). In addition, the nuclei count is 67.5% in assay [2] and 95.2% in assay [3]. Moreover, in assay [4], the fluorescence slope was -0.00373 (active). In addition, in assay [5], the NADPH fluorescence slope is 2e-06 (inactive). The slope in assay [6] was 0.00552 (inactive).

`CC(=NCC1CCNCC1)C1=C(O)CC(C)(C)CC1=O`: in assay [1], the cell count was 663. For the same compound, the inhibition in assay [1] was -11% (inactive); in assay [3], 12.1% (inactive); in assay [7], 4.83% (inactive); in assay [8] it was 23.6% (inactive). For the same compound, the inhibition of aggregation in assay [2] is -14.1% (inactive). The nuclei count in assay [2] is 113%; in assay [3], 132%. Further, in assay [4], the fluorescence slope was -0.499 (inactive). Also, the NADPH fluorescence slope in assay [5] is 4e-06 (inactive). In addition, the slope in assay [6] was 0.00593 (inactive).

Take `CCOC(=O)c1sc2nc(NC(=O)C(C)(C)C)sc2c1C`: in assay [1], the cell count stood at 600. Also, the inhibition was 16.7% (inactive) in assay [1], -25.6% (inactive) in assay [3], -20.5% (inactive) in assay [7] and -150% (inactive) in assay [8]. Moreover, the inhibition of aggregation in assay [2] is -3.3% (inactive). In addition, the nuclei count in assay [2] came out at 112%; in assay [3] it was 104%. In assay [4], the fluorescence slope was -0.496 (inactive). For the same compound, the NADPH fluorescence slope in assay [5] was -2.5e-05 (inactive). Moreover, the slope in assay [6] was 0.00604 (inactive).

With `COc1ccc(NC(=O)Nc2ccc(C)cc2OC(F)F)cc1OC`, in assay [1], the cell count amounted to 335. Besides, the inhibition in assay [1] was -6.5% (inactive); in assay [3], -38.2% (inactive); in assay [7] it was 1.59% (inactive); in assay [8] it was -6.11% (inactive). For the same compound, the inhibition of aggregation in assay [2] is 6.2% (inactive). For the same compound, the nuclei count is 91.2% in assay [2] and 94.2% in assay [3]. The fluorescence slope in assay [4] is -0.422 (inactive). In addition, the NADPH fluorescence slope in assay [5] was -5.1e-05 (inactive). In assay [6], the slope is 0.00406 (inactive).

With `C/C=C/COC(=O)c1[nH]c2c(c1C)C(=O)CC(c1ccc(N(C)C)cc1)C2` (centres undefined), in assay [1], the cell count was determined as 699. In addition, the inhibition in assay [1] was 1.8% (inactive); in assay [3], -46.6% (inactive); in assay [7], -29.1% (inactive); in assay [8], -68.7% (inactive). The inhibition of aggregation in assay [2] was 14.4% (inactive). Also, the nuclei count was determined as 79.6% in assay [2] and 115% in assay [3]. The fluorescence slope in assay [4] was -0.543 (inactive). For the same compound, in assay [5], the NADPH fluorescence slope was -2.2e-05 (inactive). Also, the slope in assay [6] is 0.00679 (inactive).

Turning to `C/C(N)=C(/C#N)C(=O)CSc1nnc(Nc2c(C)cccc2C)s1`, the cell count in assay [1] worked out at 354. Besides, the inhibition in assay [1] is 13.1% (inactive); in assay [3], -30.9% (inactive); in assay [7], 6.86% (inactive); in assay [8], 2.86% (inactive). Moreover, in assay [2], the inhibition of aggregation is 8.1% (inactive). In addition, the nuclei count was found to be 70.3% in assay [2] and 119% in assay [3]. Besides, the fluorescence slope in assay [4] was -0.586 (inactive). Moreover, the NADPH fluorescence slope in assay [5] is -5.6e-05 (inactive). Also, in assay [6], the slope was 0.00543 (inactive).

For the origin of these results see PubChem BioAssay.
